In PubChem BioAssay (NCATS):
Where “and” joins values, the source holds several entries; their conditions need not be identical. Identical values can stand only once. Inconclusive results are not listed. Calls of active or inactive are those of the source. Calls come from the whole dose curve; as a rule, active = well fitted inhibition curve with a large enough effect; inconclusive = small, poorly fitted or top-dose-only effect; inactive = flat fitted curve, though single readings scatter.

Legend:
Test in all cases: Cytotoxic Profiling of Annotated Libraries Using Quantitative High-Throughput Screening (AID 1296008); note: nearly all actives have a fitted effect of over 60% in size
Details in all cases: Five cell lines viability, CellTiter-Glo ATP luminescence, 48-72 h; max response: stronger effect = lower value
CRL-7250 = normal cell line; tested on: CRL-7250
In short: (§1)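 Cytotoxicity was measured as CellTiter-Glo ATP luminescence, read after 10 min at room temperature. Compound treatment of the cells lasted 48 or 72 hr at 37 degrees Celsius in a qHTS format.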

HaCat = tested on: HaCat
In short: as §1

KB-3-1 = tested on: KB-3-1
In short: as §1

NIH3T3 = tested on: NIH3T3
In short: as §1

HEK293 = tested on: HEK293
In short: as §1
% is set by controls: 0 for no effect and ±100 for the full control effect; potency is the fitted concentration of half-maximal effect.

O=C(O)[C@H]1O[C@H](Oc2cc3oc(-c4ccccc4)cc(=O)c3c(O)c2O)[C@H](O)[C@@H](O)[C@H]1O
inactive: max response (CRL-7250) -6.52% | max response (HaCat) -7.89% | max response (KB-3-1) 2.26% | max response (NIH3T3) -17.6%

COC[C@@H](c1ccc(C(F)(F)F)cc1)N1CCN(C2(C)CCN(C(=O)c3c(C)ncnc3C)CC2)C[C@H]1C
inactive: max response (CRL-7250) -6.4% | max response (HaCat) -0.948% | max response (KB-3-1) 5.03% | max response (NIH3T3) 4.62%

CN(C)Cc1cccc(N=C(c2ccccc2)c2c(O)[nH]c3cc(C(=O)N(C)C)ccc23)c1
inactive: max response (HaCat) -49.2% | max response (KB-3-1) -15%
active: Potency (CRL-7250) 20.9 µM | Potency (NIH3T3) 13.2 µM

C=C1C(=O)[C@@]23C(CC[C@@H]1[C@H]2O)[C@@]12CO[C@]3(O)[C@@H](O)[C@@H]1C(C)(C)CC[C@@H]2O (some centres undefined)
active: Potency (CRL-7250) 18.4 µM | Potency (HEK293) 13.2 µM and 8.2 µM | Potency (NIH3T3) 18.7 µM

CCNc1cc(NC2CCC(O)CC2)nc(Nc2ccc3c(ccn3Cc3ccccc3)c2)n1 (centres undefined)
inactive: max response (CRL-7250) 1.87% | outcome (HaCat) | outcome (NIH3T3)
active: Potency (HEK293) 20.9 µM

COc1ccc(-c2coc3cc(O)cc(O)c3c2=O)cc1
inactive: max response (CRL-7250) 1.69% | max response (HaCat) 1.1% | outcome (KB-3-1) | outcome (NIH3T3)

N#CC1(c2ccc(NC(=O)c3cccnc3NCc3ccncc3)cc2)CCCC1
inactive: max response (CRL-7250) -26.7% | outcome (HaCat) | max response (KB-3-1) -11.6% | max response (NIH3T3) -15.9%

COc1cc(O)c2c(c1)C(=O)c1cc(C)cc(O)c1C2=O
inactive: outcome (CRL-7250) | max response (HaCat) -5.67% | max response (KB-3-1) -1.03% | outcome (NIH3T3)

N[C@H](CSC(c1ccccc1)(c1ccccc1)c1ccccc1)C(=O)O
inactive: max response (CRL-7250) -7.2% | outcome (HaCat)
active: Potency (HEK293) 9.35 µM | Potency (NIH3T3) 26.4 µM

O=c1c(-c2ccc(O)cc2)coc2cc(OC3O[C@H](CO)[C@H](O)[C@H](O)[C@H]3O)cc(O)c12 (some centres undefined)
inactive: max response (CRL-7250) -31.9% | max response (HaCat) -51.1%

O=C(O)C=Cc1ccc(O)c(O)c1
inactive: max response (CRL-7250) -10.7% | max response (HaCat) -23.4% | max response (KB-3-1) 6.69% | max response (NIH3T3) -24.2%

CC(C)(C(=O)NCC(F)(F)C(F)(F)F)C(=O)N[C@@H]1C(=O)Nc2ccccc2-c2ccccc21
inactive: max response (CRL-7250) -11.4% | max response (HaCat) -2.21% | outcome (KB-3-1) | outcome (NIH3T3)

O=C1NC(=O)C(=Cc2ccc(-c3ccc(F)cc3)o2)S1
inactive: max response (CRL-7250) -0.559% | max response (HaCat) -17.4% | max response (KB-3-1) -5.29% | max response (NIH3T3) -13.2%

O=C1c2c(O)cc(O)cc2O[C@H](c2cc(O)c(O)c(O)c2)[C@H]1O
inactive: max response (CRL-7250) 1.37% | max response (HaCat) -8.4% | max response (KB-3-1) 4.36% | max response (NIH3T3) 4.33%

O=C1NC(=O)C(=Cc2ccc3c(c2)OC(F)(F)O3)S1
inactive: max response (CRL-7250) -15.6% | max response (HEK293) -24.8% | max response (HaCat) -0.402% | max response (NIH3T3) -19.2%

Cc1ccn(-c2ccc(-c3ncco3)cc2)c(=O)c1-c1ccc2nc(N)ncc2c1
active: Potency (CRL-7250) 1.66 µM and 5.17 µM | Potency (NIH3T3) 16.6 µM and 6.51 µM
inactive: max response (HaCat) -12.1% and -22.1% | max response (KB-3-1) 0.602% and 6.68%

CCc1ccc(OCc2ccccc2C(=O)Nc2ccc3nc(C)cc(N)c3c2)cc1
active: Potency (CRL-7250) 10.5 µM | Potency (HEK293) 8.33 µM | Potency (HaCat) 11.8 µM | Potency (NIH3T3) 9.35 µM

CCC(=O)O[C@]1(C(=O)CO)CC[C@H]2[C@@H]3CCC4=CC(=O)CC[C@]4(C)[C@@H]3CC[C@@]21C
active: Potency (CRL-7250) 13.2 µM
inactive: max response (HaCat) -31% | max response (KB-3-1) 0.702% | outcome (NIH3T3)

CON=C(C(=O)N[C@@H]1C(=O)N2C(C(=O)OCOC(=O)C(C)(C)C)=C(C=Cc3scnc3C)CS[C@H]12)c1csc(N)n1
inactive: outcome (CRL-7250) | outcome (HaCat) | max response (KB-3-1) 0.86% | outcome (NIH3T3)

Cc1ccc(C(C)(O)c2nc3ccccc3s2)c(C)c1 (centres undefined)
inactive: max response (CRL-7250) 0.7% | max response (KB-3-1) 4.83%

O=c1cc(-c2ccccc2)oc2cc(O)c(O)c(O)c12
inactive: max response (HEK293) -21.5% | max response (HaCat) 1.36% | max response (KB-3-1) -0.922% | max response (NIH3T3) -19.1%
